Tb PGK inh: blocks T. brucei phosphoglycerate kinase. P07378. PGK/GAPDH coupled, Kinase-Glo luminescence, 60 min. Potency, µM (series often up to 57.5 µM), usual class: inhibitors. 380,000 tested, 0.043% active. AID 602233; further: nearly all actives have a fitted effect of over 60% in size
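Luminescent ATP detection (Kinase-Glo Plus) follows a 60-minute room-temperature incubation, with wells lacking PGK as controls. Buffer: 100 mM TEA (pH 7.6), 5 mM MgCl2, 0.01% Tween-20. Coupling enzyme GAPDH (100 nM final) supplies unstable 1,3-BPG in-well.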
PI4K2A inh: blocks human PI4K2A kinase activity. Q9BTU6. purified PI4K2A, ADP-Glo luminescence, 1 h; stronger effect = lower value. activity change, negative = inhibition, % at 76.9 µM. 420,000 tested, 0.13% active. AID 1346378; in the data active means activity change below about -50%; inconclusive means mostly about -30% to -49%
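Compounds are screened against recombinant PI4K2A using PI as substrate and ATP, the latter dispensed at 300 microM. Reactions run one hour at ambient temperature before ADP-Glo detection; full inhibition defined by wells lacking enzyme.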
Pin1 inh: inhibitors of human Pin1. Q13526. Pin1 FP peptide displacement, HiFluor488, 10 min. Potency, µM (series often up to 115 µM), most hits filed as inhibitors. 390,000 tested, 0.009% active. AID 504891; active means well fitted inhibition curve with a large enough effect in the polarisation, with a control signal flat, not every such curve was filed as active; inconclusive means small, poorly fitted or top-dose-only effect, or effect the other way, or a change in a side signal; inactive means no such curve, though single readings can be large or run the other way; the % refers to the polarisation
Target sequence (Q13526 whole entry, looked up): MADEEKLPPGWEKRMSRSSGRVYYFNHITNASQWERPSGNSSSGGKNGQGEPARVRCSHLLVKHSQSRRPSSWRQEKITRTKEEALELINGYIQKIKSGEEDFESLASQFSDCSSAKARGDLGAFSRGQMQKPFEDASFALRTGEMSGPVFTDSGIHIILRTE
Tb PFK block: T. brucei PFK enzyme inhibition; 330,000 tested, 0.17% active; O15648; Potency, µM (doses to about 57.5 µM), most hits filed as inhibitors; AID 485367; T. brucei PFK, ADP-Glo luminescence; further: nearly all actives have a fitted effect of over 60% in size
Target sequence (O15648 whole entry, looked up): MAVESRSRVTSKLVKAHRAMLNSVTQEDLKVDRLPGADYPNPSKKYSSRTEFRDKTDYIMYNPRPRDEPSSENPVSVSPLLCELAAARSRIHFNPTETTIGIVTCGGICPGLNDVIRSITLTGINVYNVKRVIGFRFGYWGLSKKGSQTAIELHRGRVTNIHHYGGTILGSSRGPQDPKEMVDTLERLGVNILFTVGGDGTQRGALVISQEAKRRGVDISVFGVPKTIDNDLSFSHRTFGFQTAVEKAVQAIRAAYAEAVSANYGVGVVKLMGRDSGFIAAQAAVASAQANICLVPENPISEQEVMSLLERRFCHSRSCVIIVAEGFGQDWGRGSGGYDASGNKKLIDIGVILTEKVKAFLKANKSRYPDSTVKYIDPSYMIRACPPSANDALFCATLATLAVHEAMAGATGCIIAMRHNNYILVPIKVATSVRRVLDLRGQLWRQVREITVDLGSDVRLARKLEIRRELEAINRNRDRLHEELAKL
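Activity is normalized to no-enzyme wells (full inhibition) and 1.25 nM enzyme wells (no inhibition). Reaction: 0.5 mM F6P, 0.1 mM ATP, 45 min RT, ADP-Glo luminescence; concentration-response curves fitted and classed by quality.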
BCR signal inh: inhibitors of chronic active B-cell receptor signaling | ABC-DLBCL IkBa-CBG/CBR reporter, luminescence ratio, 4 h | Potency, µM (titrated, usually from 46.1 µM), most hits filed as inhibitors | 340,000 tested, 0.05% active; active means well fitted inhibition curve with a large enough effect in the signal ratio, with a control signal flat, not every such curve was filed as active; inconclusive means small, poorly fitted or top-dose-only effect, or effect the other way, or a change in a side signal; the % refers to the signal ratio
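TMD8 human ABC-DLBCL cells with doxycycline-inducible IκBα–green luciferase fusion and unfused red luciferase, in 0.5% FBS medium; compounds up to 46 uM, 4 h at 37C. Green/red luminescence ratio, filter-overlap corrected, fitted to concentration-response curves.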
Numbers stand for hits; 0 = inactive; ? = inconclusive; - = not tested or not shown; ! = not confirmed by another sample. Rows were chosen to be rich in hits. Some 0.34% of all compounds tested hit in one or more screens of this group. Unless noted, the call rests on the fitted dose curve; in most records, active means well fitted curve in the direction sought with a large enough effect; inconclusive means small, poorly fitted or top-dose-only effect, or another doubt; inactive means no such curve, though single readings can be large; an effect the other way counts as inactive or inconclusive.

SMILES	Tb PGK inh	PI4K2A inh	Pin1 inh	Tb PFK block	BCR signal inh
CCCC(=O)C1=C(c2ccc(C)cc2)N(C(=O)CCC)n2cnnc2S1	0	0	0	-	20µM
O=C(COC(=O)c1ccc(S(=O)(=O)NCc2ccco2)cc1)Nc1ccccc1	0	0	0	0	0
Cc1cc(C)n2ncc(C(=O)Nc3ccccc3)c2n1	-	-	0	-	-
COc1cc(/C=N/NC(=O)NC2CCCCC2)ccc1O	0	0	0	0	13µM
COc1ccc2c(c1)c(/C=N/Nc1nc3ccccc3[nH]1)c(C)n2C	0	0	0	0	16µM
O=C1Cc2ccccc2C(=O)N1	-	-56	-	-	-
Cc1nn2c(=O)cc(N3CCNCC3)nc2s1	-	-	0	-	-
O=C(O)C1=CCC=CC1C(=O)O (centres undefined)	13µM	0	-	-	-
O=[N+]([O-])c1c(Nc2ccccc2O)cc(Cl)c2nonc12	0	0	?	?	?
O=C(c1ccccc1O)N(Cc1cccs1)Cc1cccs1	-	-	0	-	-
Cc1ccc(-c2cc3c(nn2)-c2ccccc2C3=O)cc1	?	-63	0	0	0
COc1ccc(C2Nc3ccccc3C(=O)N2Cc2ccccc2)cc1OCc1ccc(NC(C)=O)cc1 (centres undefined)	-	-	0	-	-
O=C(O)c1ccc(NC2=C/C(=N/S(=O)(=O)c3cccs3)c3ccccc3C2=O)cc1	?	-52	-	-	-
NC(Cc1cc(O)c(O)cc1O)C(=O)O (centres undefined)	-	-80	-	0.85µM	0
COc1ccc(-c2cc3nc(C)cc(-c4ccc(OC)cc4)n3n2)cc1	0	0	0	0	?
CC1=C/C(=C(\c2cc(C)c(O)c(Br)c2)c2ccccc2S(=O)(=O)O)C=C(Br)C1=O	?	-69	?	?	?
Nc1c(C(=O)OCC(=O)Nc2cccc([N+](=O)[O-])c2)[nH]c(=O)[nH]c1=O	18µM	0	?	?	0
COc1ccc(-c2csc(N3CCC(C(N)=O)CC3)n2)cc1OC	-	-	0	-	-
O=S(=O)(O)c1ccc(O)c2cc(Nc3ccccc3)ccc12	5µM	?	8.5µM	-	-
O=C(c1ccccc1O)N(Cc1ccccc1)Cc1cccs1	-	-	0	-	-
CC(C)N1C(=O)/C(=C/C=C/c2ccco2)C(=O)N(Cc2ccco2)C1=O	?	-59	?	0	0
CC(C)N(C(=O)N1CCC(c2nc(-c3ccncc3)no2)CC1)C(C)C	0	-72	0	0	0
COc1ccc(-c2cc3nc(C)cc(N)n3n2)cc1	?	-88	0	?	?
O=c1oc2c(O)c(O)cc3c(=O)oc4c(O)c(O)cc1c4c23	0.89µM	0	?	?	0
Oc1ccc(COC2CCCC2)c2cccnc12	-	-	-	0	7.3µM
SMILES	Tb PGK inh	PI4K2A inh	Pin1 inh	Tb PFK block	BCR signal inh
NCCCCNc1ncnc2ccc(-c3ccc4c(c3)OCO4)cc12	-	-	0	-	-
Cc1ccccc1C(=O)NCC(=O)OC(C(=O)Nc1cc(C(F)(F)F)ccc1Cl)c1ccccc1 (centres undefined)	-	-	0	-	-
O=C1C(Nc2ccc(O)cc2)=C/C(=N/S(=O)(=O)c2cccs2)c2ccccc21	?	?	0	0	?
C(=C\c1ccc2ccccc2n1)/c1ccccc1	?	?	0	0	?
Cc1ccc(NS(=O)(=O)c2cc3c(cc2F)NC(=O)CC3)cc1Cl	-	-	0	-	-
O=C1CCCC2=C1C1(CCCC1)N=C(Nc1nc3ccccc3n1Cc1ccccc1)N2	-	-	0	-	-
C=C(C)C(=O)Nc1cccc(C2=NOC3(C2)C[C@@H](C(N)=O)N(C(=O)c2cc([N+](=O)[O-])cc([N+](=O)[O-])c2)C3)c1 (some centres undefined)	18µM	0	0	?	0
C=CCNc1nnc(-c2cccc3ccccc23)o1	-	-	0	-	-
O=C(O)c1cc(Nc2cc(Cl)c3nonc3c2[N+](=O)[O-])ccc1O	-	-59	?	0	0
O=C(COC(=O)c1ccc(S(=O)(=O)NCc2ccco2)cc1)Nc1ccc(Cl)cn1	0	-52	0	0	0
O=C(c1coc(=O)c(Br)c1)N1CCC(C(O)(c2ccccc2)c2ccccc2)CC1	0	0	0	0	0
Cc1ccc(NC(=O)NC2CCCCC2)cc1Cl	0	-71	0	0	0
COc1ccc(-c2noc(CSc3nc(N)c(-c4ccccc4)c(=O)[nH]3)n2)cc1	0	0	0	0	16µM
O=c1c2ccccc2nc2sc(NCc3ccc(Oc4ccccc4)cc3)nn12	-	-	0	-	-
Oc1ccc(/C=C/c2ccc3ccccc3n2)cc1	0	-75	0	0	?
COC(=O)c1ccc(NC(C)=O)cc1OC	-	0	-	-	-
CC1(C)CCCN(C(=O)c2coc(=O)c(Br)c2)C1	6.3µM	0	-	0	?
Cc1ccc(C(=O)Nc2ccc(C(=O)N3CCCCC3)cc2)o1	?	-53	0	0	0
COc1cccc(C2c3c(ncn(-c4cccc(F)c4)c3=N)Oc3ccc4ccccc4c32)c1 (centres undefined)	-	-	0	-	-
CC(C)CNC(=O)COC(=O)c1c2c(nc3ccccc13)/C(=C\c1cccs1)CC2	0	0	?	-	-
COc1cc(OC)c(OC)cc1/C=C1\Oc2cc(OCC(=O)N3Cc4ccccc4C[C@H]3C(=O)O)ccc2C1=O	0	0	?	12µM	?
CN(C)c1cccc(-c2ncnc(N3CCC(C(N)=O)CC3)n2)c1	-	-	0	-	-
Cc1ccc(NC(=O)C2CCN(C(=O)NC3CCCCC3)CC2)cc1Cl	0	0	0	0	0
Cc1cccc(NC(=O)c2cc(NC(=O)c3ccco3)ccc2Cl)n1	0	0	0	0	23µM
CCCCCC(=O)Nc1cccc(C2=NOC3(C2)C[C@@H](C(N)=O)N(C(=O)c2cc([N+](=O)[O-])cc([N+](=O)[O-])c2)C3)c1 (some centres undefined)	0	0	0	0	0
SMILES	Tb PGK inh	PI4K2A inh	Pin1 inh	Tb PFK block	BCR signal inh
Cc1oc2c(c1C(=O)c1ccccc1)C(=O)C(=O)c1ccccc1-2	0	-64	?	0	?
Cc1cccc(C(=O)NCC(=O)OC(C(=O)Nc2cc(C(F)(F)F)ccc2Cl)c2ccccc2)c1 (centres undefined)	-	-	0	-	-
O=S(=O)(O)c1cc(O)c2cc(Nc3ccccc3)ccc2c1	?	0	?	-	-
O=C(O)c1cc(-c2ccco2)nc2ccc(Br)cc12	28µM!	0	0	0	?
CC(C)CC(OC(=O)CNC(=O)c1ccccc1)C(=O)Nc1cc(C(F)(F)F)ccc1Cl (centres undefined)	-	-	0	-	-
O=C1NC(=S)S/C1=C\c1ccc(SCc2ccco2)o1	14µM	0	?	0	?
CN(CCC#N)C(=O)COC(=O)c1c2c(nc3ccccc13)/C(=C/c1ccco1)CC2	?	-53	?	?	?
Cc1ccc2nc(-c3ccccc3)cn2c1	?	-70	0	?	?
COc1cccc(C2c3c(ncn(-c4ccc(C#N)cc4)c3=N)Oc3ccc4ccccc4c32)c1 (centres undefined)	-	-	0	-	-
Cc1cc2c(s1)c1cnn(Cc3ccc(C#N)cc3)c(=O)c1n2C	-	-	0	-	-
Cc1oc2c(c1C(=O)O)C(=O)c1ccccc1C2=O	0	0	0	0	0
Nc1cccc2c(O)cc(S(=O)(=O)O)cc12	18µM	?	?	-	-

Assay outcomes: PubChem BioAssay, National Center for Advancing Translational Sciences (NCATS)
